Efa HMGR inh – inhibitors of E. faecalis class II HMGR, primary screen, biochemical, Enterococcus faecalis; HMG-CoA reductase (Enterococcus faecalis, mvaE); purified E. faecalis HMGR, NADPH absorbance 340 nm kinetic; AID 1066, 2008; inhibition, % at 10 µM; 190,000 tested, 0.41% active;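 active = inhibition above a set limit, the median over all tested compounds plus 3 SD, cut at about 9.5% in these data; inconclusive = no clear call, values can overlap the other calls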;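 note: enzyme runs in reverse so mevalonate oxidation gives rising NADPH absorbance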
Insulin prom up – insulin promoter activators in MIN6 cells, imaging, high-content screening, mouse beta cells; MIN6 insulin promoter-GFP reporter; stronger effect = higher value; z-score at 5 µM; 190,000 tested, 0.3% active;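 active = z-score above 3 at 5 µM with at least 500 cells counted in the well; inconclusive = wells under 500 cells, flagged as cytotoxic or low count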
Arbovirus anti – antivirals against arbovirus infection, primary screen, cell-based, full library, 10K replicate subset. arbovirus infection cell-based antiviral screen. AID 1251, 2008. inhibition, % at 10 µM. 200,000 tested, 0.37% active; in the data active = inhibition above about 30%
DTT redox prof – compounds producing H2O2 with reducing agent – biochemical, NIH compound library profiling, artefact control for MLSCN library redox annotation, primary screen | DTT-dependent redox cycling H2O2, phenol red/HRP absorbance; 100% = 100 µM peroxide control, 0% = buffer | AID 878, 2007 | 200,000 tested, 0.03% active | activation, % at 10 µM;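 active = activation of at least 50% relative to the plate's high and low controls in the primary single-dose screen; inactive = activation below 50%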;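 note: compound incubated with DTT at 0.8 mM final as the reducing agent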
Autophagy mod – autophagy modulators in MEF cells, primary screen, imaging, high-content, MEF GFP-LC3. AID 463193, 2010. calls only at 10 µM (by protocol). 190,000 tested, 0.98% active. MEF GFP-LC3 puncta imaging; test concentration mostly 10 µM;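 active = percentage of spot-positive cells more than 3 SD above its plate mean, without a fluorescence outlier flag or 80% toxicity; inconclusive = no clear call, values can overlap the other calls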
NCF1 inh – p47phox/p22phox peptide binding inhibitors, primary screen, biochemical, uHTS, NADPH oxidase regulatory subunit. inhibition, % at 24.7 µM. AID 1274, 2008. 220,000 tested, 0.53% active. Neutrophil cytosol factor 1 (Homo sapiens), P14598. fluorescence polarization, 2 h;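 active = inhibition above about 30%, limit read from the data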
Target sequence (P14598 whole entry, looked up): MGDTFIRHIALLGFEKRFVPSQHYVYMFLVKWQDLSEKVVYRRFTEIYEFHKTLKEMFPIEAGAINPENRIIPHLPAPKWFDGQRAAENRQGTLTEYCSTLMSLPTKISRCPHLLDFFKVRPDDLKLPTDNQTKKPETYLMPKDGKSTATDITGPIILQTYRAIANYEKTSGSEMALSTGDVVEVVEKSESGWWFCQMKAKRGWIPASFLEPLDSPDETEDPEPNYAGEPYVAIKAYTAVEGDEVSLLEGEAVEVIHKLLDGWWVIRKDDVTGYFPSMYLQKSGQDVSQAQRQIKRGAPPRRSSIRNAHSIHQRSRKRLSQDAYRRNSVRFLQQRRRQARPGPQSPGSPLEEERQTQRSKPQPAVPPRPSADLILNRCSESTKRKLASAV
A number is an active result; – = inactive; ? = inconclusive; · = no result given; + = active, no number. The list is not random: actives were taken first. Their share in the collection is about 2.2%.

SMILES | Efa HMGR inh | Insulin prom up | Arbovirus anti | DTT redox prof | Autophagy mod | NCF1 inh
NC(=O)c1ccsc1NC(=O)c1ccc(N2CCCC2=O)cc1 | – | – | – | – | – | –
COc1ccc2nc3ccccc3nc2c1NC(=O)c1ccc(Cl)cc1Cl | – | – | – | – | + | –
COc1ccc(-c2ccc3c(N)c(C(=O)c4cccc(OC)c4)sc3n2)cc1 | – | · | – | – | + | –
COc1ccc(OC)c(S(=O)(=O)N2CCC(C(=O)Nc3cccc(C(F)(F)F)c3)CC2)c1 | – | – | – | – | – | –
COC(C[C@H](O)CC(=O)[C@H](C)OCc1ccccc1)OC | · | – | · | · | · | –
Cc1ncc([N+](=O)[O-])n1CC(=O)N/N=C/c1ccccc1F | – | – | – | – | – | –
COc1cc2c(cc1OC)CN(C(=S)NC(=O)c1ccccc1)CC2 | – | – | – | – | – | 31
CCCNC(=O)c1sc2c(c1C(=O)Nc1ccccn1)CCCC2 | – | – | – | – | + | –
CCN(CC)S(=O)(=O)c1ccc(NC(=O)c2ccc(Sc3nncn3C)c([N+](=O)[O-])c2)cc1 | – | – | – | – | – | –
Cc1ccc(C(=O)N2CCN3C(=O)c4ccccc4C23c2ccc(Cl)cc2)cc1 (centres undefined) | – | – | – | – | + | –
O=C(CCl)N1CCN2C(=O)c3ccccc3C12c1ccc(Cl)cc1 (centres undefined) | – | – | – | – | – | –
CCC(/C=N/NC(=O)CCCCC(=O)N/N=C/C(CC)CC)CC | – | – | – | – | – | –
CCN(c1ccccc1)S(=O)(=O)c1ccc(C(=O)Oc2ccc(C(C)=O)cc2)cc1 | – | – | – | – | – | –
CCCCN(CC)CCCNC(=S)Nc1ccc2nc(N3CCN(C)CC3)cc(C)c2c1 | – | – | – | – | + | –
CC(C)(C)c1cc(NC(=O)c2cc(F)c(F)c(F)c2F)no1 | – | – | – | – | – | –
Nc1ccccc1-c1nnc(-c2ccc(-c3ccccc3)cc2)o1 | – | – | – | – | – | 58
COc1ccc(S(=O)(=O)N2CCCC2)c(Cl)c1Cl | – | – | – | – | – | –
CN(C)c1ccc(/C=C/c2ccc3c4ccccc4ccc3[n+]2-c2ccccc2)cc1 | – | ? | – | – | + | –
Cc1ccc(C(=O)c2oc3ccccc3c2NC(=O)c2cc(-c3ccccc3O)n[nH]2)cc1 | – | – | – | – | + | –
Cc1nc2cc(N3CCN(C)CC3)c(NC(=O)Cc3ccccc3)cc2c(=O)n1Cc1ccccc1 | – | – | – | – | – | –
Cc1cnc(NC(=O)CN2CCN(c3ccccn3)CC2)s1 | – | 3.1 | – | – | – | –
COCc1nnc(NS(=O)(=O)c2ccc(Br)cc2)s1 | – | – | – | – | – | –
CC(C)(C)Cc1nnc(NS(=O)(=O)c2ccccc2)s1 | 14 | – | – | – | – | –
CN(C)c1ccc(C(=O)N/N=C/c2cc(Br)cc(Br)c2O)cc1 | · | 4.7 | · | · | · | –
COc1ccc(OC)c(NC(=O)c2cc(-c3ccc(C)cc3O)n[nH]2)c1 | – | – | 31 | – | – | –
SMILES | Efa HMGR inh | Insulin prom up | Arbovirus anti | DTT redox prof | Autophagy mod | NCF1 inh
Cc1ccccc1C(=O)c1cccn1CC(=O)NC(C)c1ccc2c(c1)OCCO2 (centres undefined) | 12 | – | – | – | – | –
O=C(O)c1csc(N/N=C/c2ccc(Br)cc2)n1 | – | · | 46 | – | + | –
CCCn1cc(CN2CCN(Cc3ccc(C)o3)C(CCO)C2)c(C)n1 (centres undefined) | – | – | – | – | – | –
O=C(CCc1nc2ccccc2c(=O)[nH]1)NCc1ccco1 | – | – | – | – | + | –
COc1cccc(C(=O)N2CCOCC2)c1 | – | – | – | – | – | –
COc1ccc(Cl)cc1C(=O)NCC(c1ccco1)N1CCCC1 (centres undefined) | – | – | – | – | + | –
O=[N+]([O-])/C=C/c1c(OCc2ccccc2)ccc2ccccc12 | – | · | – | – | – | –
CC(=O)NCc1cccc(CNC(C)=O)n1 | – | – | – | – | – | –
CCn1c(SCC(=O)OC)nnc1-c1ccccc1 | – | – | – | – | – | –
